The values below come from PubChem BioAssay (NCI).

Structures are written as SMILES. This is part of a sample that, as a whole, favours compounds with a hit. Of some 83,000 tested, about 20% had one in any assay.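 Growth was measured after 48 h exposure to one concentration of compound in 96-well plates. Values under 10 count as active.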 Activity calls are given as the source filed them.

The assay relates to HL-60(TB) leukemia. The assay is described as follows: NCI-60 one-dose screen, 48 h (100 = growth as untreated, 0 = no growth, -100 = all killed). As to conditions: 10 µM unless noted.
For the molecule `CC(C)(C)n1cc(-c2ccnc(NCCNS(=O)(=O)c3ccc(Br)cc3)c2)c(-c2cccc(O)c2)n1`, the growth is -8.19% (active). As to `CO[C@H]1CC(c2ccc[nH]2)=N[C@]12O[C@@H](C)C[C@@H]1CCCCCCCc3ccc([nH]3)[C@H]12`, the growth is 17.5% (inactive). Regarding `CCOC(=O)C1=C(N)Oc2c(sc3c(C)cccc23)C1c1ccc(Cl)cc1` (centres undefined), the growth was 1.5% (active). Then `CCCOc1ccc2nc(NC(=O)OC)[nH]c2c1`, with 3.05% (active); and `COc1ccc(/C=C2/C(=O)ON=C2C)cc1`, with 103% (inactive); and `CC1(C)OC2COC3(C(=O)O)OC(C)(C)OC3C2O1` (centres undefined), with 106% (inactive). The value for `CN(C)CC1C(=O)O[C@H]2[C@H]1CC/C(COC(=O)NCc1ccc(Cn3c(=O)sn(CCCI)c3=O)cc1)=C\CC[C@@]1(C)O[C@@H]21` (some centres undefined) was -36.5% (active); that for `COc1cccc(CCNc2ncnc3c2ncn3Cc2nnc3c4ccccc4c(Cl)nn23)c1` was 57.5% (inactive); that for `COc1ccc2nc(N=Nc3c(O)ccc4ccccc34)sc2c1` was 4.48% (active). As to `C/C(=N\O)c1ccccn1`, the growth was 112% (inactive). Then `COc1cc2c(cc1OCCCCCCN1CCN(CC(=O)Nc3ccc(Cl)cc3C(=O)c3ccccc3Cl)CC1)N=CC1CCCN1C2=O` (centres undefined), with -85.8% (active); and `N#Cc1c2c(nc3n[nH]c(N)c13)CCCC2`, with 87.3% (inactive); and `COc1cccc(-c2nc3sccn3c2/C=C/C(=O)c2ccc(C(F)(F)F)cc2)c1`, with 46.2% (inactive).

Regarding `CC(=O)NCC1c2c(n(C)c3c(Cl)c(Cl)ccc23)C(=O)NC1(C)C` (centres undefined), the growth is 84% (inactive). For the molecule `COc1cnccc1-c1nc2ccc3[nH]ncc3c2c2c1CCCC2`, the growth was 35.1% (inactive). Then `Fc1cccc(-c2nc(-c3c[nH]c4ncccc34)cs2)c1`, with 97.2% [100 µM] (inactive); and `Cc1cc(/C=C/c2ccc3cc(N(C)C)ccc3[n+]2C)c(C)n1-c1ccccc1`, with -26.1% (active). Then `C=C(C)[C@@H]1CC[C@]2(C(=O)N3CCNCC3)CC[C@]3(C)[C@H](CC[C@@H]4[C@@]5(C)C/C(=C/c6ccncc6)C(=O)C(C)(C)[C@@H]5CC[C@]43C)[C@@H]12`, with 99.7% (inactive); and `COc1ccccc1CNCCCN1C(=O)c2ccc3c4c(ccc(c24)C1=O)C(=O)N(CCCNCCNCCCN)C3=O`, with 0.848% (active). The value for `CCOC(=O)C(CCCCC(NC(C)=O)(C(=O)OCC)C(=O)OCC)(NC(C)=O)C(=O)OCC` was 104% (inactive); that for `CN1CCN(c2nc(NCCCNc3ccnc4cc(Cl)ccc34)c3ccccc3n2)CC1` was 15% (inactive). `Cc1csc(NC(=O)c2sc3nc(-c4cccs4)ccc3c2N)n1`: the growth is 105% (inactive). The value for `O=C1NC(=O)/C(=C\c2ccccc2)C2=C1CCCC2` was -33.3% (active). Then `CN1C(=O)N(C)C2Nn3c(s/c(=C4\C(=O)N(CCc5ccccc5)c5ccccc54)c3=O)=NC21` (centres undefined), with 56.9% (inactive). The value for `CC(COC(=O)c1ccccc1)N1CC2CCC(C1)O2` (centres undefined) was 101% (inactive). As to `CCN(CC)CCO/N=C1\CC(c2ccc(OC)c(OC)c2)Oc2ccccc21` (centres undefined), the growth was 78.4% (inactive). The value for `Cc1ccccc1CC(N)C(=O)O` (centres undefined) was 103% (inactive); that for `C=CC(=O)N1CCC[C@@H](n2nc(-c3ccc(Oc4ccccc4)cc3)c3c(N)ncnc32)C1` was 82.5% (inactive). Turning to `Oc1ccc(Nc2ccc3ccccc3c2)cc1`, the growth is 54.9% (inactive). Consider `CCOC(=O)CCN(CC(C)C)C(=S)Nc1ccccc1`, for which the growth was 97.2% (inactive). Then `CC(=O)C1C(=O)C(=O)N(c2cccc([N+](=O)[O-])c2)C1=O` (centres undefined), with 103% (inactive); and `COc1ccc(-c2nc(-c3ccccc3)c(-c3ccccc3)[nH]2)cc1OC1CCCCC1`, with 97.6% (inactive).

Take `NC1=Nc2ccccc2N(O)N1`: the growth was 88.4% (inactive). The value for `COc1cnc2c(c1)C(=O)c1c-2n(CCCN2CCN(CCO)CC2)c(=O)c2cc([N+](=O)[O-])ccc12` was 12.7% (inactive). `CC(=O)C1=C(O)C=C2Oc3c(C(=O)/C=C/c4cc(Cl)cc(Cl)c4)c(O)c(C)c(O)c3[C@]2(C)C1=O`: the growth was -34.8% (active).

Regarding `NNc1cccc([N+](=O)[O-])c1`, the growth was 6.4% (active). Then `Cc1ccc(Cc2cnc(NC(=O)CN3C(=O)/C(=C\c4ccccc4)SC3=S)s2)cc1`, with 99.6% (inactive). The value for `CCCCCc1c(C)[nH]c(/C=C2\N=C(c3ccc[nH]3)C=C2Oc2ccc(OC)cc2)c1C` was -39% [100 µM] (active); that for `O[C@@H]1CCO[C@H](c2ccc3ccccc3c2)C1` was 102% (inactive).
